# Experimental data from PubChem BioAssay.
# Active and inactive are the calls of the source. Unless noted, the rule behind the calls is not given here.
# Columns and labels:
# [1] = A549 cell viability effects, profiling panel, calcein-AM fluorescence, 48 h, basal (AID 1162); conditions: higher = more signal; note: test concentration not given here
# [2] = adipocyte viability effects, profiling panel, cell-based, 3T3-L1 adipocytes, calcein-AM fluorescence, 48 h, basal (AID 1163); conditions: 3T3-L1 adipocytes viability, higher = more signal; note: test concentration not given here
# [3] = HepG2 cell viability effects, profiling panel, calcein-AM fluorescence, 48 h, basal (AID 1164); conditions: higher = more signal; note: test concentration not given here
# [4] = MM1S cell viability effects, profiling panel, calcein-AM fluorescence, 48 h, basal (AID 1165); conditions: higher = more signal;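 note: viability of MM1S multiple myeloma cells under basal unstimulated conditions; test concentration not given here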
# [5] = basal RPMI8226 viability, no added stimulus, profiling panel, cell-based, calcein-AM fluorescence, 48 h, PK04 Diversity Set (AID 1166); conditions: RPMI8226 myeloma viability, higher = more signal;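 note: cells grown under basal conditions without added stimulus; test concentration not given here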
# [6] = basal HepG2 mitochondrial membrane potential changes, profiling panel, cell-based, JC-1 fluorescence, 24 h, 100 nL compound (AID 1167); conditions: higher = more signal; note: test concentration not given here
# [7] = basal 3T3-L1 adipocyte mitochondrial potential changes, profiling panel, cell-based, JC-1 fluorescence, 3T3-L1 adipocytes, 24 h, 100 nL compound (AID 1168); conditions: JC-1 mitochondrial fluorescence, higher = more signal, called active from +8 up or from −8 down; note: test concentration not given here
# [8] = basal RPMI8226 mitochondrial membrane potential changes, profiling panel, cell-based, JC-1 fluorescence, 24 h, 100 nL compound (AID 1169); conditions: RPMI8226 myeloma, JC-1 mitochondrial potential fluorescence, higher = more signal; note: test concentration not given here
# [9] = basal MM1S mitochondrial membrane potential changes, profiling panel, cell-based, JC-1 fluorescence, 24 h, 100 nL compound (AID 1170); conditions: higher = more signal; note: test concentration not given here
# [10] = A549 lung cancer cell viability effects, profiling panel, resazurin fluorescence, 24 h, PK04 Diversity Set (AID 1171); conditions: higher = more signal, called active from +8 up or from −8 down; note: test concentration not given here
# [11] = HepG2 liver cancer cell viability effects, profiling panel, resazurin fluorescence, 24 h, PK04 Diversity Set (AID 1172); conditions: higher = more signal; note: test concentration not given here
# [12] = basal S. cerevisiae growth modulation, no modifier, primary screen, OD600, strain BY4716, 24 h, basal condition (AID 1173); conditions: OD600, 24 h, higher = more signal, called active from +8 up or from −8 down
# [13] = MM1S myeloma cell viability, profiling panel, resazurin fluorescence, basal, 24 h, PK04 Diversity Set (AID 1174); conditions: higher = more signal, called active from +8 up or from −8 down;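 note: MM1S multiple myeloma cell line; test concentration not given here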
# [14] = target: Dihydroorotate dehydrogenase (quinone), mitochondrial (Plasmodium falciparum (isolate 3D7)) (UniProt Q08210); assay: PfDHODH enzyme inhibitors, primary screen, biochemical, C-terminal His tag, absorbance 600 nm (AID 1175); conditions: DCIP absorbance 600 nm, higher = more signal, called active from +8 up or from −8 down;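 note: recombinant parasite enzyme with a five histidine tag at its C terminus; test concentration not given here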
# [15] = P. aeruginosa biofilm formation inhibitors, primary screen, strain PAO1, LB-PBS medium, absorbance 600 nm (AID 1176); note: test concentration not given here; conditions: P. aeruginosa PAO1 growth/biofilm, A600, 12 h; higher = more signal
# [16] = S. cerevisiae RM11-1a growth modifiers, primary screen, strain RM11-1a, OD600, basal, 24 h (AID 1177); conditions: OD600, 24 h, higher = more signal, called active from +8 up or from −8 down;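 note: cultures grown under basal conditions with no added stressor; test concentration not given here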
# [17] = E. coli acrAB mutant growth effects, primary screen, E. coli filamentation inducers, strain DRC39, OD650, 24 h (AID 1178); conditions: higher = more signal, called active from +8 up or from −8 down;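 note: growth measured as culture turbidity by optical density at 650 nm; test concentration not given here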
# [18] = E. coli acrAB mutant growth effects, primary screen, E. coli filamentation inducers, strain DRC39, OD650, 48 h (AID 1179);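 note: screen aims at cell division blockers that make cells filament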; conditions: E. coli DRC39 delta-acrAB growth, higher = more signal, called active from +8 up or from −8 down
# [19] = RPMI8226 myeloma cell viability, profiling panel, resazurin fluorescence, basal, 24 h, PK04 Diversity Set (AID 1180); conditions: higher = more signal;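 note: RPMI8826 multiple myeloma cell line at 5000 cells per well; test concentration not given here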
# [20] = target: E3 ubiquitin-protein ligase XIAP (Homo sapiens) (UniProt P98170); assay: XIAP binders, primary screen, biophysical, small-molecule microarray, fluorescence 635 nm (AID 1181); conditions: small-molecule microarray binding, higher = more signal;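 note: score merges 667 nm emission and signal to noise over triplicate slides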
# Sequence of E3 ubiquitin-protein ligase XIAP (Homo sapiens) (P98170 whole entry, looked up): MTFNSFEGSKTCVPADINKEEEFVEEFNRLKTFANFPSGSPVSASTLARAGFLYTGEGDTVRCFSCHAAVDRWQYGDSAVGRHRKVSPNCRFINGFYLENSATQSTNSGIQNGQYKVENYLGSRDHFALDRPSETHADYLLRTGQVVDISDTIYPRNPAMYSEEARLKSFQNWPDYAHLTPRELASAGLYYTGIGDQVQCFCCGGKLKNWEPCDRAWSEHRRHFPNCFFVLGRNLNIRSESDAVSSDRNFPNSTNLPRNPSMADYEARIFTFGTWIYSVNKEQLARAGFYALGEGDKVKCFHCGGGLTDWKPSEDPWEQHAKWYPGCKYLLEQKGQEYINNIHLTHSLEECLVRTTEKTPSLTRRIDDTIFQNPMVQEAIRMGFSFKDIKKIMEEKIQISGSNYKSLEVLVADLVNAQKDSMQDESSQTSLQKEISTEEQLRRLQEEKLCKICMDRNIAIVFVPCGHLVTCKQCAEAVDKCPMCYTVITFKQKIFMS
# Sequence of Dihydroorotate dehydrogenase (quinone), mitochondrial (Plasmodium falciparum (isolate 3D7)) (Q08210 whole entry, looked up): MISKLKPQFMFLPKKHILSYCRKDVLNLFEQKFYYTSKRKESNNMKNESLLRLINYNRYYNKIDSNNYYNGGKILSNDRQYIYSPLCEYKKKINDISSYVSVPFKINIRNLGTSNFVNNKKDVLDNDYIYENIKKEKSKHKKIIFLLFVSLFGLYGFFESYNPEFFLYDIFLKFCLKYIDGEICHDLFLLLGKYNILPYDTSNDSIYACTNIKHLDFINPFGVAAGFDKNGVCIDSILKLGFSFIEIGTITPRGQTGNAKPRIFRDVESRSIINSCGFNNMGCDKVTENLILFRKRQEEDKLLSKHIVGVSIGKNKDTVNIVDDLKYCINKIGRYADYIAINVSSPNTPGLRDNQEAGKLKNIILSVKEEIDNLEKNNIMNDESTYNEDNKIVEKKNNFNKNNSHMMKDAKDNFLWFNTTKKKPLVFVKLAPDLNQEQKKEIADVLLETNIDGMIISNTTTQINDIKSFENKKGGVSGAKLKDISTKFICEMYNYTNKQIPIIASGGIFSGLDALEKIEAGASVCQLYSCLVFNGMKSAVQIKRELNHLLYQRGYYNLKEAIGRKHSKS
SMILES,z-score [1],z-score [2],z-score [3],z-score [4],z-score [5],z-score [6],z-score [7],z-score [8],z-score [9],z-score [10],z-score [11],z-score [12],z-score [13],composite z-score [14],z-score [15],z-score [16],z-score [17],z-score [18],z-score [19],composite z-score [20]
C[N+](C)(C)CCCCNC(=O)[C@H]1C[C@H]2C(=O)NCC(=O)N2[C@H]1c1ccc(O)cc1,-0.143,-0.811,0.658,0.519,0.124,0.227,-0.12 (inactive),-0.797,-0.988,-1.02 (inactive),-0.103,0.105 (inactive),-0.511 (inactive),-29.2 (active),0.28 (inactive),-0.279 (inactive),0.703 (inactive),1.35 (inactive),-0.253,-0.17
C=CCC(OC(C)=O)[C@@H]1[C@@H](N(Cc2ccc(-c3ccccc3)cc2)C(=O)c2cccc3ccccc23)c2cc(OCCCO)ccc2N1C(=O)c1ccc2ccccc2n1 (stereo not given in full),0.479,0.522,0.833,-0.318,0.116,3.07,0.0656 (inactive),-0.0127,0.506,0.131 (inactive),-0.253,-0.953 (inactive),0.0319 (inactive),-0.178 (inactive),0.161 (inactive),-0.909 (inactive),0.908 (inactive),0.376 (inactive),0.131,-0.0282
C#CCOC(=O)N[C@H](C=CCCCC)c1ccccc1,-1.18,-0.115,-0.517,-0.334,-0.508,1.47,-0.62 (inactive),0.15,0.0811,-0.28 (inactive),0.063,0.578 (inactive),-0.883 (inactive),-0.837 (inactive),0.936 (inactive),-0.0736 (inactive),-0.467 (inactive),-0.424 (inactive),-0.137,-0.0133
Cc1cc(C)c(C(O)C2C=CC3C(=O)N(c4ccccc4)C(=O)C3N2Nc2ccccc2)c(C)c1 (stereo not given),0.479,-1.35,1.37,0.541,0.281,-1.21,-0.422 (inactive),-0.225,-0.425,-0.825 (inactive),-0.156,0.439 (inactive),-0.307 (inactive),0.224 (inactive),1.14 (inactive),0.292 (inactive),-0.297 (inactive),0.445 (inactive),-0.0598,0.0542
